Our source for the growth values is PubChem BioAssay (NCI).

SMILES strings stand for the structures. About 83,000 compounds went through this panel and 20% of them were active in at least one assay; those are over-represented in the sample as a whole.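 Method: cells in 96-well plates; compound added at one concentration; 48 h incubation; percent growth measured; values under 10 scored active.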 Unmarked numbers belong to inactive results. Activity calls are given as the source filed them.

What all share (assay): NCI-60 one-dose screen, 48 h (100 = growth as untreated, 0 = no growth, -100 = all killed)
Settings in all cases: 10 µM unless noted

The test system of assay [1] is SK-MEL-2 melanoma.
Assay [2] relates to EKVX NSCLC.
The test system of assay [3] is SN12C renal.
The test system of assay [4] is UO-31 renal.
Assay [5] has as its system TK-10 renal.
Assay [6] relates to ACHN renal.
For assay [7], the system named is CAKI-1 renal.
In assay [8] the test system is A498 renal.
For assay [9], the system named is MOLT-4 leukemia.
The test system of assay [10] is RPMI-8226 leukemia.
In assay [11] the test system is OVCAR-8 ovarian.
Assay [12] relates to OVCAR-5 ovarian.
The subject of assay [13] is OVCAR-4 ovarian.
For assay [14], the system named is SK-OV-3 ovarian.
The subject of assay [15] is IGROV1 ovarian.
The subject of assay [16] is OVCAR-3 ovarian.
The test system of assay [17] is HS 578T breast.
For assay [18], the system named is NCI/ADR-RES ovarian.
Assay [19] relates to CCRF-CEM leukemia.
For assay [20], the system named is SR leukemia.

With `C=C1C(=O)O[C@H]2[C@H]1CC/C(COC(=O)NCc1ccc(Cn3c(=O)sn(CCCCl)c3=O)cc1)=C\CC[C@@]1(C)O[C@@H]21`, the growth was 49% in assay [1]; 57.1% in [2]; 18.5% in [3]; 11% in assay [4]; -65.2% (active) in assay [5]; -57.7% (active) in [6]. Besides, the growth in assay [7] was 27.7%; in [8], 104%; in assay [9], -31.7% (active); in [10], -30.1% (active); in [11] it was 43.7%; in [12] it was 69.8%. Besides, the growth in assay [13] is 15.2%; in assay [14], 91.9%; in assay [15], -36.3% (active); in [16] it was -87.9% (active); in [17] it was 88.2%; in assay [18] it was 104%.

As to `O=C(NCCN1CCC(O)CC1)c1cc2c(o1)C(=O)c1ccccc1C2=O`, the growth is -66.1% (active) in assay [1]; -76.8% (active) in [2]; -88.1% (active) in [3]; -98.9% (active) in assay [4]; -91.8% (active) in [5]; -89.2% (active) in assay [6]. Further, the growth is -97.1% (active) in assay [7]; 2.16% (active) in assay [19]; -4.13% (active) in assay [9]; 13.4% in assay [20]; -48.8% (active) in assay [11]; -84.7% (active) in [12]. Further, the growth in assay [13] was -94.1% (active); in assay [15], -83.8% (active); in assay [16] it was -75.1% (active); in assay [18], -26.3% (active).

For `O=C(CC12CC3CC(CC(C3)C1)C2)NCCOCCOCCOCCNC(=O)c1cc2c(o1)C(=O)c1ccccc1C2=O`, the growth is -27.6% (active) in assay [1]; -27.1% (active) in assay [2]; -90.7% (active) in [3]; -68.5% (active) in assay [4]; -3.88% (active) in assay [5]; -22.4% (active) in assay [6]. In addition, the growth was -27% (active) in assay [7]; 13% in assay [19]; 7.19% (active) in assay [9]; 7.13% (active) in assay [20]; 12.4% in [11]; -87.9% (active) in assay [12]. For the same compound, the growth in [13] was -95.9% (active); in [15], -10.8% (active); in [16], -42.9% (active); in [17], -27.2% (active); in [18], -15% (active).

For `O=C(/C=C/C12c3ccccc3C(c3ccccc31)C1C(=O)NC(=O)C12)c1ccccc1` (stereo unspecified), the growth in assay [1] is 30.9%; in assay [2], 21%; in [3] it was 18.8%; in [4], 39.7%; in [5], 44.3%; in assay [6] it was 32.7%. Besides, the growth in assay [7] was 45.2%; in [19] it was 12.6%; in [9], 16.6%; in [20], 20.9%; in assay [10], 5.51% (active); in assay [11], 27.3%. Moreover, the growth is 26.4% in assay [12]; 39.4% in assay [13]; 19.8% in [15]; 2.7% (active) in [16]; 5.9% (active) in assay [18].

For the compound `CN(C)CN1CCN(c2ccc3nc(-c4ccc5nc(-c6ccc(C(F)(F)F)cc6)[nH]c5c4)[nH]c3c2)CC1`, the growth is 52% in assay [1]; 79% in [2]; 64.4% in [3]; 131% in assay [4]; 130% in assay [5]; 79.3% in assay [6]. Also, the growth in assay [7] is 73.6%; in assay [19] it was 38.6%; in assay [9], 44.2%; in assay [20], 17.7%; in assay [10], 19.1%; in assay [12] it was 114%. The growth in assay [13] is -4.77% (active); in assay [15], 78.7%; in [16] it was 89.7%; in [18] it was 97.9%.

On to `O=C(NCCOCCOCCOCCNC(=O)c1cc2c(o1)C(=O)c1ccccc1C2=O)NC12CC3CC(CC(C3)C1)C2`, for which the growth in assay [1] is -17.9% (active); in [2], -4.03% (active); in assay [3] it was -68.2% (active); in assay [4] it was -59% (active); in assay [5] it was -3.88% (active); in assay [6] it was 0.47% (active). The growth was -5.41% (active) in [7]; 18.8% in [19]; 12.1% in assay [9]; 14.8% in [20]; 1.25% (active) in assay [11]; -69.9% (active) in assay [12]. The growth in assay [13] was -72.8% (active); in [15] it was 6.23% (active); in assay [16], -32% (active); in assay [17] it was -30.3% (active); in [18], 8.9% (active).
